outcome, AC50 and Potency data for 39 compounds are collected here from PubChem BioAssay (NCATS).

Structures are written as SMILES. Activity calls are given as the source filed them. A call without a number means that no potency is given here. Unless noted, calls come from the whole dose curve.

The conditions of test [1]: Ebola virus entry cell assay, ratio channel.
The nature of test [2]: Immunotoxin (SS1P) sensitization/mitigation study. Vehicle arm (DMEM) (AID 1159513; call rule not given here; note: potency is the fitted concentration of half-maximal effect). Conditions: cell viability with vehicle (DMEM); series mostly up to 46.1 µM.
Test [3] is described as follows: Immunotoxin (HA22) sensitization/mitigation study. Vehicle arm (PBS) (AID 1159510; call rule not given here; note: potency is the fitted concentration of half-maximal effect). Conditions: cancer cells viability with PBS vehicle (HA22 study); series mostly up to 46.1 µM.

With `CC[C@H](C)C(=O)O[C@H]1C[C@@H](C)C=C2C=C[C@H](C)[C@H](CC[C@@H]3C[C@@H](O)CC(=O)O3)[C@H]21`, the outcome in test [1] was inactive. In the case of `COc1c(C)c2c(c(O)c1C/C=C(\C)CCC(=O)OCCN1CCOCC1)C(=O)OC2`, the concentration at half-maximal activity (AC50) (in general, the concentration giving half of the maximal activity seen) in test [1] was 3.98 µM (active). As to `CC(S)C(=O)NCC(=O)O` (stereo unspecified), the outcome in test [1] was inactive. On the same count and under the same terms, the result for `NC(=O)C(c1ccccc1)(c1ccccc1)[C@@H]1CCN(CCc2ccc3c(c2)CCO3)C1` reads “inactive”.

Turning to `CCN(CC)CCNC(=O)c1c(C)[nH]c(/C=C2\C(=O)Nc3ccc(F)cc32)c1C`, the AC50 in test [1] was 3.16 µM (active). Turning to `CNCC[C@@H](Oc1ccccc1C)c1ccccc1`, the AC50 in test [1] is 17.8 µM (active). Regarding `CCOC(=O)C1=C(C)NC(C)=C(C(=O)OC)C1c1cccc(Cl)c1Cl` (stereo unspecified), in test [1], the result was inactive. The same measure, in the same setting: the result for `N=C(N)c1ccc(OCCCCCOc2ccc(C(=N)N)cc2)cc1` reads “inactive”.

With `OCCN1CCN(CCCN2c3ccccc3Sc3ccc(Cl)cc32)CC1`, the half-maximal activity concentration (AC50) in test [1] is 5.62 µM (active). With `O=C1C(=O)c2ccccc2C(O)=C1C1CCC(c2ccc(Cl)cc2)CC1` (stereo unspecified), the result in test [1] was inactive.

As for `COc1cc(C(C)=O)ccc1OCCCN1CCC(c2noc3cc(F)ccc23)CC1`, the result in test [1] was inactive.

For `O[C@@H](CNC[C@H](O)[C@H]1CCc2cc(F)ccc2O1)[C@@H]1CCc2cc(F)ccc2O1`, in test [1], the AC50 is 5.01 µM (active). Turning to `Clc1ccc2c(c1)C(N1CCNCC1)=Nc1ccccc1O2`, the half-maximal activity concentration (AC50) in test [1] was 12.6 µM (active). On the same count and under the same terms, the result for `CC(CN1c2ccccc2Sc2ccccc21)N(C)C` (stereo unspecified) reads 20 µM (active); that for `CNCCCN1c2ccccc2CCc2ccccc21`, 15.8 µM (active).

On to `CCOC(=O)[C@H](CCc1ccccc1)N[C@@H](C)C(=O)N1Cc2cc(OC)c(OC)cc2C[C@H]1C(=O)O`, for which the result in test [1] was inactive. In the case of `CCC(=O)O[C@H]1[C@H](O[C@@H]2[C@@H](C)[C@H](O[C@H]3C[C@@](C)(OC)[C@@H](O)[C@H](C)O3)[C@@H](C)C(=O)O[C@H](CC)[C@@](C)(O)[C@H](O)[C@@H](C)C(=O)[C@H](C)C[C@@]2(C)O)O[C@H](C)C[C@@H]1N(C)C`, in test [1], the result was inactive. Regarding `CC(C)C(=O)Nc1ccc([N+](=O)[O-])c(C(F)(F)F)c1`, the outcome in test [1] was inactive. Same read-out and setting: the result for `Cc1nc2n(c(=O)c1CCN1CCC(c3noc4cc(F)ccc34)CC1)CCCC2` reads “inactive”; that for `Cc1cn([C@H]2C[C@H](N=[N+]=[N-])[C@@H](CO)O2)c(=O)[nH]c1=O`, “inactive”.

With `Cc1cccc(Nc2ccncc2S(=O)(=O)NC(=O)NC(C)C)c1`, the outcome in test [1] was inactive. The same measure, in the same setting: the result for `Nc1nc(F)nc2c1ncn2[C@@H]1O[C@H](CO)[C@@H](O)[C@@H]1O` reads “inactive”. For the compound `O=C(c1ccc(OCCN2CCCCC2)cc1)c1c(-c2ccc(O)cc2)sc2cc(O)ccc12`, the AC50 in test [1] is 5.01 µM (active).

For the compound `Cc1nc2n(c(=O)c1CCN1CCC(c3noc4cc(F)ccc34)CC1)CCC[C@H]2O`, the result in test [1] was inactive. Still for that read-out and setting: the result for `CCCN(CCC)CCc1cccc2c1CC(=O)N2` reads “inactive”.

On to `COc1cc2nc(N3CCN(C(=O)c4ccco4)CC3)nc(N)c2cc1OC`, for which, in test [1], the AC50 is 12.6 µM (active). Take `CO/N=C1\CN(c2nc3c(cc2F)c(=O)c(C(=O)O)cn3C2CC2)CC1CN` (stereo unspecified): the result in test [1] was inactive.

Regarding `COc1ccc(-c2cc(=S)ss2)cc1`, the result in test [1] was inactive. Turning to `CN(C)CCC=C1c2ccccc2C=Cc2ccccc21`, the AC50 in test [1] was 12.6 µM (active). The same measure, in the same setting: the result for `CC(C)NCC(O)COc1ccc(CCOCC2CC2)cc1` (stereo unspecified) reads 15.8 µM (active).

On to `Cc1cccc(C)c1OCC(C)N` (stereo unspecified), for which the outcome in test [1] was inactive. On the same count and under the same terms, the result for `N[C@@H](Cc1cc(I)c(Oc2cc(I)c(O)c(I)c2)c(I)c1)C(=O)O` reads “inactive”. In the case of `O=C1Cc2cc(CCN3CCN(c4nsc5ccccc45)CC3)c(Cl)cc2N1`, the AC50 in test [1] was 15.8 µM (active). Turning to `CCCN1C[C@H](CSC)C[C@@H]2c3cccc4[nH]cc(c34)C[C@H]21`, the result in test [1] was inactive.

As to `CCN(CCO)CCCC(C)Nc1ccnc2cc(Cl)ccc12` (stereo unspecified), the Potency result in test [2] was “inactive”. Still for that read-out and setting: the result for `O=C1Nc2ccc(Cl)cc2[C@@](C#CC2CC2)(C(F)(F)F)O1` reads 48.1 µM (active).

Regarding `COc1cc([C@@H]2c3cc4c(cc3[C@H](O)[C@H]3COC(=O)[C@H]23)OCO4)cc(OC)c1OC`, the Potency in test [3] was 0.0037 µM (active); in test [2], 0.0083 µM (active). Take `Cc1cc2c(C(C)C)c(O)c(O)c(C=O)c2c(O)c1-c1c(C)cc2c(C(C)C)c(O)c(O)c(C=O)c2c1O`: the Potency in test [3] is 8.33 µM (active).

Turning to `COc1cc(Nc2c(C#N)cnc3cc(OCCCN4CCN(C)CC4)c(OC)cc23)c(Cl)cc1Cl`, the Potency in test [3] is 13.2 µM (active); in test [2], 23.5 µM (active).
